# Screening data from PubChem BioAssay.
# NPSR antagonist – blocks cAMP signaling of the human neuropeptide S receptor. AID 1461. CHO-NPSR cells, cAMP TR-FRET, antagonist mode. Potency, µM (highest dose often 38.3 µM), for inactives: at the highest dose activity change, negative = inhibition, actives largely listed as inhibitors. 220,000 tested, 1% active. Q6W5P4; also: potency is read from the fitted curve at half-maximal effect; % is scaled to controls: 0 for no effect and ±100 for the full control effect; nearly all actives have a fitted effect of over 50% in size
# HTT aggregate – inhibitors of mutant huntingtin aggregate formation in PC12 cells. PC12 HttQ103-GFP aggregates, Acumen cytometry, 40 h. Potency, µM (titrated, usually from 46.1 µM), without a hit: top-dose activity change, negative = inhibition, hits mostly inhibitors. 220,000 tested, 1.1% active. AID 1688; also: potency is read from the fitted curve at half-maximal effect; % is scaled to controls: 0 for no effect and ±100 for the full control effect; nearly all actives have a fitted effect of over 60% in size
#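 PC12/HTTQ103-GFP, ecdysone-inducible; teb 100 nM; cpd qHTS titration; GFP aggregates read on laser cytometer, Ex 488/Em 500-530 nm.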
# MBNL1 CUG block – blocks human MBNL1 binding to CUG repeat RNA. Q9NR56. TR-FRET MBNL1-His/biotin-(CUG)12 binding, 665/545 ratio. Potency, µM (top dose mostly 57.5 µM), for the others: top-dose activity change, negative = inhibition, actives largely listed as inhibitors. 280,000 tested, 0.036% active. AID 2675; active = well fitted inhibition curve with a large enough effect in the signal ratio, with a control signal flat, not every such curve was filed as active; inconclusive = small, poorly fitted or top-dose-only effect, or effect the other way, or a change in a side signal; inactive = no such curve, though single readings can be large or run the other way; the % refers to the signal ratio; also: potency is read from the fitted curve at half-maximal effect; % is scaled to controls: 0 for no effect and ±100 for the full control effect
# Target sequence (Q9NR56 whole entry, looked up): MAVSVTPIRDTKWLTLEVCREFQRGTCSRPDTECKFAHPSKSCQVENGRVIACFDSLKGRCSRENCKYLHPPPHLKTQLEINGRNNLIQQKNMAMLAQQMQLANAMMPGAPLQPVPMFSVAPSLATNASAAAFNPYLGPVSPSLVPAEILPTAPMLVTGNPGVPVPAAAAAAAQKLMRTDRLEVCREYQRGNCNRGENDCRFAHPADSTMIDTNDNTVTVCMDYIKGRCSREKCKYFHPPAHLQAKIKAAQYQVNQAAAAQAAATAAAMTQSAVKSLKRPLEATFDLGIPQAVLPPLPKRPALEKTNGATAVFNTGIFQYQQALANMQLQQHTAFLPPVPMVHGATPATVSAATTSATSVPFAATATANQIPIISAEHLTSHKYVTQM
#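 Compound titration spanned 92 nM–58 uM against the MBNL1-His/biotin-(CUG)12 complex. After 60 min at room temperature with 5 nM streptavidin-XL665 and 0.055 ng/ul terbium anti-His, ratiometric 665/545 nm emission (Ex 340 nm) normalized to controls.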
# HTT cytoprotect – Huntington cell model cytoprotection by ATP luminescence | PC12 HTT-Q103 induced, cytoprotection, ATP luminescence, 40 h | Potency, µM (highest dose often 56.4 µM), for inactives: cytoprotection (ATP increase), actives largely listed as activators | 230,000 tested, 0.14% active; also: potency is read from the fitted curve at half-maximal effect; % of control where 0% means no effect; nearly all actives have a fitted effect of over 45% in size
#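 Compounds were screened for protection of PC12 cells against cell death after tebufenozide induction (100 nM final) of mutant Huntingtin exon 1 (Q103) fused to GFP.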
# CBFb-RUNX1 inh – blocks binding between human CBF-beta and RUNX1. Potency, µM (titrated, usually from 59.8 µM), for the others: at the highest dose activity, negative = inhibition, actives largely listed as inhibitors. AID 1477. Q01196+Q13951. 230,000 tested, under 10 active. AlphaScreen CBFb-His/RUNX1-biotin binding, biochemical; also: % of control where 0% means no effect
#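 CBF-beta (His) and RUNX1 (biotin), 30 nM each; 20 min preassociation; + compound, 15 min; + beads 50 ng each (Ni, streptavidin), 90 min; RT; AlphaScreen read.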
# LMNA splice mod – LMNA splicing modulation | HeLa LMNA splicing GFP/RFP minigene ratio, 48 h | Potency, µM (series often up to 46.1 µM), for inactives: at the top dose ratio change, negative = inhibition, actives largely listed as inhibitors | 200,000 tested, 0.01% active; active = well fitted inhibition curve with a large enough effect in the signal ratio, with a control signal flat, not every such curve was filed as active; inconclusive = small, poorly fitted or top-dose-only effect, or effect the other way, or a change in a side signal; the % refers to the signal ratio; also: potency is read from the fitted curve at half-maximal effect; % is scaled to controls: 0 for no effect and ±100 for the full control effect
#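 S3 HeLa stable clones carrying a lamin A-EGFP splicing minigene plus DsRed2 were seeded at 600 cells/well in Opti-MEM with 2% FBS, pin-dosed and incubated 48 h at 37°C. Acumen cytometry (488 nm) gave the GFP/RFP total-intensity ratio.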
# * marks the source's active call; other numbers are inactive results; ? = inconclusive; . = no result shown; ! = a repeat was not active; [ ] = remark or other dose. Compounds with a hit are over-represented: about 1.1% of the library has one in this group of screens. Unless noted, calls follow the shape of the dose curve; as a rule, active = well fitted curve in the direction sought with a large enough effect; inconclusive = small, poorly fitted or top-dose-only effect, or another doubt; inactive = no such curve, though single readings can be large; an effect the other way counts as inactive or inconclusive.
SMILES,NPSR antagonist,HTT aggregate,MBNL1 CUG block,HTT cytoprotect,CBFb-RUNX1 inh,LMNA splice mod
C=CC[n+]1c(-c2ccc(OC)c(OC)c2)csc1NNC(=O)Nc1ccccc1,-25%[46.1 µM],13µM*,0%,-26%,-14%,15%
CNC(=O)COC(=O)c1ccc(Cl)c(S(=O)(=O)N2CCCC2)c1,12%,?,7%,2.8µM*,-1%,-5%[46 µM]
Cc1c(C(=O)N2CCC(C)CC2)c(S(=O)(=O)N2CCN(c3ccc(Cl)cc3)CC2)c(C)n1C,.,.,.,.,.,-3%[46 µM]
O=C(N/N=C/c1ccc([N+](=O)[O-])o1)c1ccncc1,28%,-1%[9.22 µM],.,-20%[10 µM],17%,.
O=C(NC(=S)NNC(=O)c1cccs1)c1ccco1,-6%[46.1 µM],11µM*,1%,-77%,-4%,0%
CNc1oc(-c2ccccc2Cl)nc1P(=O)(c1ccccc1)c1ccccc1,?,-12%,.,-6%[10 µM],0%,3%
Cc1ccc(NC(=S)NCCC(c2ccccc2)c2ccccc2)c(C)c1,-28%[46.1 µM],13µM*,-4%,15%[10 µM],-24%,?
O=C1c2cccc3c([N+](=O)[O-])ccc(c23)C(=O)N1Cc1cccnc1,-49%,35µM*,.,-37%,-24%,.
O=S(=O)(Nc1ccc2c(c1)OCCO2)c1ccc(Br)s1,-10%[46.1 µM],13µM*,11%,-14%,-1%,?
Cc1ccc(C)c(NC(=S)NNC(=O)c2csc3c2CCCC3)c1,-17%[46.1 µM],25µM*,3%,11%,-2%,-14%
Cc1ccc(C(=O)CSC2=C(C#N)C(c3ccco3)C3=C(CCCC3=O)N2)cc1 (configuration not stated),-23%[46.1 µM],-8%,?,-90%,-5%,-17%
CCCn1c(SCC(=O)c2ccc(CC)cc2)n[nH]c1=O,-3%[46.1 µM],0.89µM*,-3%,?,1%,-7%
N=c1c2c(n(Cc3ccc(F)cc3)c3c1CCC3)CCCC2,1%,?,.,-40%,-4%,-21%[46 µM]
COc1ccc2nc(Sc3c([N+](=O)[O-])nc(C)n3Cc3ccccc3)[nH]c2c1,-26%[46.1 µM],.,17%,13µM*,3%,?
O=S(=O)(Nc1nc2ccccc2nc1N1CCc2ccccc2C1)c1ccc(Cl)cc1,-56%,?,.,9%[10 µM],-14%,?
N#C/C(=C/c1ccc(N2CCCCCC2)o1)c1cccc(F)c1,6.3µM*,?,4%,?,10%,2%
c1ccc(-c2ccc(-c3ccc(C4=NCCN4)cc3)o2)cc1,.,.,.,23%[10 µM],.,.
FC(F)(F)c1cnc(NNC(=S)Nc2ccccc2Cl)c(Cl)c1,-12%[46.1 µM],22µM*,2%,27%[10 µM],-10%,-21%
CCc1ccc(CNC(=O)c2cc3c(C)nc4ccccc4c3o2)cc1,-16%[46.1 µM],10µM*,?,26%[10 µM],4%,?
CCc1nnc(NS(=O)(=O)c2ccc(NC(=S)NC(=O)/C=C/c3ccc(F)cc3)cc2)s1,10µM*,29%,-17%,-22%[10 µM],-13%,-24%
O=c1c2ccccc2nc2n1C(CSCc1ccc(Cl)cc1Cl)CS2 (configuration not stated),-1%[46.1 µM],8.9µM*,-12%,-41%,2%,?
COC(=O)C[C@H]1c2ccccc2C2=C(C[C@@H](C)[C@H]3C(=O)NC(=O)[C@@H]23)N1C(=O)OC,.,.,.,-5%[10 µM],-3%[13.1 µM],-11%[9.22 µM]
CCCCCCOC(=O)C(C#N)c1nc2ccccc2nc1N1CCCCC1 (configuration not stated),10µM*,-20%,-6%,-6%,15%,18%
CC(C)=C[C@H]1[C@@H](COC(=O)c2cc3c(cc2Cl)OCO3)C1(C)C,.,.,.,8%[10 µM],.,.
CCOC(=O)c1cc(-c2ccccc2)n(-c2cccc(C(=O)Nc3ccc(OC)cc3)c2)c1C,.,.,.,.,.,4%[46 µM]
COc1ccc(CCNS(=O)(=O)c2ccccc2)cc1OC,-6%[46.1 µM],3.5µM*,-6%,-3%,-9%,0%
